The full ranking holds about 110,000 compounds; the median of “z-score” is about -0.1, and the highest 2% start at about 2. The list comes from a sample in which the highest values are over-represented; it also holds similar structures and randomly drawn compounds. Calls of active or inactive are those of the source.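 Rule for the calls: active = z-score in the third read window above 3 or below -3; inactive = the rest.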
Molecular target: Metabotropic glutamate receptor 8 (Rattus norvegicus) (UniProt P70579)
Experiment: rat mGluR8 modulators via GIRK flux, primary screen, cell-based, thallium flux, HTS (AID 488969)
Conditions: HEK293 rat mGluR8, GIRK (G protein-gated inwardly rectifying potassium channel) thallium flux, FluoZin2; at 10 µM; stronger effect = higher value; submaximal glutamate (EC20) added with thallium

Sequence of Metabotropic glutamate receptor 8 (Rattus norvegicus) (P70579 whole entry, looked up): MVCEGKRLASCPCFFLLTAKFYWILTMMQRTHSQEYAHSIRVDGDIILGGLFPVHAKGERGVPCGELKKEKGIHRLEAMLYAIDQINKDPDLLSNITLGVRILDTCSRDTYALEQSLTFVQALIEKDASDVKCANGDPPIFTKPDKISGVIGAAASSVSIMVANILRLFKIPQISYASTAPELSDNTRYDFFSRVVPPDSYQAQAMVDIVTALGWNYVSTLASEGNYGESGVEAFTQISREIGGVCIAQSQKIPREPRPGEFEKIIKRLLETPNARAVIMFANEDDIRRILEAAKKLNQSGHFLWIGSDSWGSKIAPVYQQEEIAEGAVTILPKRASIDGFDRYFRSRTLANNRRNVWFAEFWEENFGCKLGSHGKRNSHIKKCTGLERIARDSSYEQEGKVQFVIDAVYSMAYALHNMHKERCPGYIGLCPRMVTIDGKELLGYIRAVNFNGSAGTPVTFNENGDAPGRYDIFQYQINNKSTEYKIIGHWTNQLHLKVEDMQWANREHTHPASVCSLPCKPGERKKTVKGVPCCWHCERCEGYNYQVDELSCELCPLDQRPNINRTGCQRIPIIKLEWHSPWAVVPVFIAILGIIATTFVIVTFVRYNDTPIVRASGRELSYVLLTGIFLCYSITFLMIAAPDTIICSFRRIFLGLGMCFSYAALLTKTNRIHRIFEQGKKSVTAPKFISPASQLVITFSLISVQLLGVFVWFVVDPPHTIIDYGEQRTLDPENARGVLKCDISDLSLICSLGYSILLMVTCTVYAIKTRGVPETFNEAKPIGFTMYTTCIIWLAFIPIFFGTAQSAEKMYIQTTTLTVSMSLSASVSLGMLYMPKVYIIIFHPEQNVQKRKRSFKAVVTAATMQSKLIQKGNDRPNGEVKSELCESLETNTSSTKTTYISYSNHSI

Which z-score does the source give for `Cc1cc(/N=C/N(C)C)on1` here?
Its z-score is -0.0351.

Which z-score does the source give for `O=C(NNC(=O)c1sccc1-n1cccc1)c1cccc(Cl)c1` here?
The z-score was 4.1 (active).

For `CCC(C)NC(=O)CSc1nc2c(sc3ccccc32)c(=O)n1CCCN1CCOCC1` (stereo not given), which z-score is on record?
The z-score was 0.452.

How did the z-score turn out when `O=C(COc1ccc(Cl)cc1Cl)NC(=S)N1CCCc2ccccc21` was run?
The z-score was 13.2 (active).

`CCOc1cc([C@H]2[C@@H]3CCCC[C@]3(O)CCN2CC(=O)NCc2ccco2)ccc1O` was tested. Which z-score did it give?
The z-score was -0.351.

For `CC1(C)Cc2nc(NCCCO)c(C#N)cc2CO1`, which z-score is on record?
Its z-score is 2.93.

Which z-score does the source give for `O=C(NCc1ccccn1)C1CCN(Cc2cnn(-c3ccccc3)c2-n2cccc2)CC1` here?
The z-score was -0.0285.

How did the z-score turn out when `Cc1nc2ccc(S(=O)(=O)NCC(=O)N3CCOCC3)cc2s1` was run?
Its z-score is -0.0788.

How did the z-score turn out when `Cc1sc2nc(CN3CCCC3)nc(N3CCN(S(=O)(=O)c4cccs4)CC3)c2c1C` was run?
The z-score was 4.12 (active).

With `C=CCNC(=O)NC(=O)CSc1nc2cc([N+](=O)[O-])ccc2n1-c1cccc(C(F)(F)F)c1` as the molecule, how does the z-score read?
The z-score was 2.75.

`CCN(CC)c1ccc(/C=N/NC(=S)NCc2ccco2)cc1` was tested. Which z-score did it give?
The z-score was 0.137.

For `CC1CCCN(C(=O)CN2CCN(C(=O)c3ccco3)CC2)C1` (stereo not given), which z-score is on record?
The z-score was 0.124.

How did the z-score turn out when `O=C(O)CCCSCC(=O)Nc1ccccc1` was run?
The z-score was 0.633.

With `Cn1c(=O)c2c(nc3sccn32)n(C)c1=O` as the molecule, how does the z-score read?
Its z-score is 3.7 (active).

For `CC(C)NC(=S)N/N=C/c1ccc(N2CCOCC2)cc1`, which z-score is on record?
Its z-score is 0.522.

How did the z-score turn out when `O=C(NCCN1CCCC1)c1ccc(CS(=O)(=O)c2c(Cl)cccc2Cl)o1` was run?
The z-score was -0.063.

With `COc1ccc(C(=O)N/N=C/c2cccc3cccnc23)cc1` as the molecule, how does the z-score read?
The z-score was -0.417.

With `Cc1cccc(C)c1NC(=S)NNc1ncc(C(F)(F)F)cc1Cl` as the molecule, how does the z-score read?
Its z-score is 0.289.

With `COc1ccc(C2CC(c3ccc(Cl)cc3)n3nc(N)nc3N2)cc1` (stereo not given) as the molecule, how does the z-score read?
The z-score was 2.61.

For `C=CCC(NCc1ccccc1)c1ccc(C)o1` (stereo not given), which z-score is on record?
Its z-score is 0.143.

For `CC1=NN(c2ccccc2)C(=O)C1C(=O)c1ccccc1` (stereo not given), which z-score is on record?
The z-score was -0.168.

`OC(COCCC12CC3CC(CC(C3)C1)C2)CN1CCCCC1` (stereo not given) was tested. Which z-score did it give?
Its z-score is -0.152.

With `O=c1[nH]cnc2c1sc1nc(-c3ccccc3)c3c(c12)CCCC3` as the molecule, how does the z-score read?
The z-score was 0.204.

Which z-score does the source give for `COC(=O)c1ccccc1NC(=S)N(Cc1ccc2c(c1)OCO2)Cc1cc2cc(C)ccc2[nH]c1=O` here?
The z-score was 2.03.

For `COc1cccc(OCC(O)CN2C(C)CCCC2C)c1` (stereo not given), which z-score is on record?
The z-score was 0.438.

With `Cc1cc(N2CCOCC2)n2ncc(-c3ccccc3)c2n1` as the molecule, how does the z-score read?
The z-score was -0.401.

For `Cc1cccc(N2C(=O)CC(Sc3nc(-c4ccccc4)c4cc(Cl)ccc4n3)C2=O)c1` (stereo not given), which z-score is on record?
Its z-score is -0.887.

With `CCOc1ccc(NC(=O)Cn2nnc(-c3ccccc3F)n2)cc1` as the molecule, how does the z-score read?
The z-score was 3.4 (active).

How did the z-score turn out when `Cc1cc(N2C(=O)C3C4c5ccccc5C(c5ccccc54)C3C2=O)no1` (stereo not given) was run?
The z-score was -0.47.

How did the z-score turn out when `CC(C)(C)NC(=O)/C(=C/c1ccco1)c1ccccc1` was run?
Its z-score is -0.0597.

With `COc1ccc(CNC(=O)c2ccc(-c3ccccc3)cc2)cc1` as the molecule, how does the z-score read?
The z-score was -0.113.

Which z-score does the source give for `N#CCSCC(=O)Nc1ccc(Cl)cc1` here?
Its z-score is 0.285.

How did the z-score turn out when `CCN(c1ccccc1)S(=O)(=O)c1cc(C(=O)Nc2cccc(Cl)c2)ccc1F` was run?
Its z-score is -0.0119.

Which z-score does the source give for `Cc1ccccc1Cn1c(CN2CCc3ccccc3C2)nc2c1c(=O)n(C)c(=O)n2C` here?
Its z-score is -0.399.

With `CCCCNC(=O)c1ccccc1NC(=O)CN(c1ccccc1)S(=O)(=O)N(C)C` as the molecule, how does the z-score read?
The z-score was 2.11.

How did the z-score turn out when `CNc1ccccc1-n1ccc(-c2ccccc2)n1` was run?
The z-score was 1.11.

For `CSC1=N/C(=C\c2ccc(F)cc2)C(=O)S1`, which z-score is on record?
Its z-score is -0.817.

`CSc1ccccc1NC(=O)COc1ccccc1Cl` was tested. Which z-score did it give?
Its z-score is -1.54.

`Oc1[nH]c2ccccc2c1C=NCC1CCCO1` (stereo not given) was tested. Which z-score did it give?
Its z-score is -0.00202.

For `Cc1ccc(NC(=O)CN(C)C(=O)CCOc2ccccc2C)cc1`, which z-score is on record?
The z-score was 1.66.

Which z-score does the source give for `CC(C)CC(=O)NS(=O)(=O)c1ccc(N)cc1` here?
The z-score was 0.0965.

For `COc1ccc(Nc2ccc(S(=O)(=O)N3CCCCC3)cc2[N+](=O)[O-])cc1OC`, which z-score is on record?
The z-score was 2.43.

With `Cc1nc2ccccc2n1CC(O)Cn1c2ccccc2c2ccccc21` (stereo not given) as the molecule, how does the z-score read?
Its z-score is 0.752.

With `O=C(COc1cccc2cccnc12)N1CCc2ccccc2C1` as the molecule, how does the z-score read?
The z-score was 0.452.

How did the z-score turn out when `CCC(=O)N(Cc1cc2ccc(C)cc2n2nnnc12)C1CCCCC1` was run?
Its z-score is -0.401.

`COc1ccc(C(CCNC(C)c2ccccc2)c2ccc(F)cc2)cc1` (stereo not given) was tested. Which z-score did it give?
The z-score was 1.71.

How did the z-score turn out when `CCOc1ccc(N2C(=O)CC(N3CCc4ccccc43)C2=O)cc1` (stereo not given) was run?
The z-score was 1.67.

How did the z-score turn out when `CCc1nc(C)ccc1OC(=O)C12CC3CC(CC(C3)C1)C2` was run?
Its z-score is 0.238.

How did the z-score turn out when `O=C(NC1(C(F)(F)F)NC(=O)N(Cc2cccnc2)C1=O)c1ccc(F)cc1` (stereo not given) was run?
Its z-score is 0.269.

`CC(C)c1ccc2c(c1)C1(NN=C(c3ccccc3)S1)C(=O)N2` (stereo not given) was tested. Which z-score did it give?
The z-score was 0.979.

For `CCCN(CCC)S(=O)(=O)c1ccc(C(=O)Nc2nnc(-c3cccc(OC)c3)o2)cc1`, which z-score is on record?
The z-score was 3.65 (active).

For `c1ccc2c(c1)c1ccccc1n2CN1CCOCC1`, which z-score is on record?
Its z-score is -0.144.

`CCOC(=O)C1C(=O)Nc2nc3ccccc3n2C1C(C)C` (stereo not given) was tested. Which z-score did it give?
The z-score was -0.438.

With `CCCCn1c(-c2csc3ccccc23)n[nH]c1=S` as the molecule, how does the z-score read?
The z-score was 2.3.

`Cc1ccc(-c2csc(NC(=S)NC(=O)c3cccs3)n2)cc1` was tested. Which z-score did it give?
The z-score was -0.267.

How did the z-score turn out when `O=C(CCc1ccccc1)Nc1nnc(-c2ccc3c(c2)CCCC3)o1` was run?
The z-score was -0.145.

`COCCn1c(=S)[nH]c2cc(C(=O)N3CCN(c4ccccc4OC)CC3)ccc2c1=O` was tested. Which z-score did it give?
The z-score was -0.495.

`COc1ccc(-c2nnc(-c3ccc(OCC(C)C)cc3)o2)cc1` was tested. Which z-score did it give?
Its z-score is 0.807.

`Cc1ccc(-c2n[nH]c(=S)n2/N=C/c2ccc(C)o2)cc1` was tested. Which z-score did it give?
Its z-score is -1.27.

For `Cc1ccc(Nc2nc(N)c([N+](=O)[O-])c(NCc3ccco3)n2)cc1`, which z-score is on record?
The z-score was -0.288.

How did the z-score turn out when `CCS(=O)(=O)c1nc2ccccc2n1CC(=O)N1CCOCC1` was run?
The z-score was 0.0592.

Which z-score does the source give for `CC(CNC(=O)c1cc(Cl)ccc1[N+](=O)[O-])NC(=O)c1cc(Cl)ccc1[N+](=O)[O-]` (stereo not given) here?
The z-score was -0.0709.

With `COc1ccc(N2CCN(CCCNC(=O)Nc3ccccc3)CC2)cc1` as the molecule, how does the z-score read?
The z-score was 0.121.

With `Cc1cccc(NC(=S)NNC(=O)c2ccccc2Br)c1` as the molecule, how does the z-score read?
Its z-score is 0.847.

`CC(C)OCCCNC(=O)c1ccc(Br)cc1` was tested. Which z-score did it give?
Its z-score is 0.954.

With `CNC(=S)SCCOc1ccccc1C` as the molecule, how does the z-score read?
The z-score was 0.297.

Which z-score does the source give for `COC(=O)c1cccc(-n2c(C)cc(C=O)c2C)c1` here?
Its z-score is -0.0226.

Which z-score does the source give for `Cc1ccc(NC(=O)c2ccc3nc[nH]c3c2)cc1C` here?
Its z-score is 0.551.

`O=C(CSc1nc(-c2ccccc2)c(-c2ccccc2)[nH]1)NCc1ccco1` was tested. Which z-score did it give?
Its z-score is -0.317.

For `S=c1nc(-c2ccccc2)n(Cc2ccco2)c2c1CCCC2`, which z-score is on record?
Its z-score is 2.16.

Reference: PubChem BioAssay AID488969 (Vanderbilt High Throughput Screening Facility, 2010)
